Source: PubChem (National Center for Advancing Translational Sciences (NCATS))
Vaccinia Venus – vaccinia inhibition (Venus reporter). Vaccinia virus Venus reporter expression, fluorescence. Potency, µM (doses to about 36.5 µM), inactives show at the top dose activity change, negative = inhibition, hits mostly inhibitors. actives 0.46% (n = 330,000); calls by dose curve; tested in A549 cells; further: potency means the concentration at half of the fitted maximal effect; nearly all actives have a fitted effect of over 30% in size
Vaccinia mCherry – vaccinia inhibition (mCherry reporter); Potency, µM (titrated, usually from 36.5 µM), for inactives: top-dose activity change, negative = inhibition, actives largely listed as inhibitors; actives 0.63% (n = 310,000); Vaccinia virus mCherry reporter infection, fluorescence; calls by dose curve; tested in A549 cells; further: potency means the concentration at half of the fitted maximal effect; nearly all actives have a fitted effect of over 35% in size
FMDV inh – antivirals against foot and mouth disease virus; actives 1.2% (n = 410,000); AID 1159524; FMDV antiviral cell-based qHTS; Potency, µM (highest dose often 57.9 µM), for inactives: at the top dose activity change, negative = inhibition, hits mostly inhibitors; calls by dose curve; tested in HEK293T cells; further: read-out not given here; potency means the concentration at half of the fitted maximal effect; nearly all actives have a fitted effect of over 45% in size
HCV inh – HCV inhibition | Huh7.5.1 HCVcc-Cre infection, luciferase reporter, 44 h | Potency, µM (highest dose often 41.8 µM), for the others: at the top dose activity change, negative = inhibition, usual class: inhibitors | actives 3.4% (n = 340,000) | AID 651820; active means well fitted inhibition curve with a large enough effect; inconclusive means small, poorly fitted or top-dose-only effect, or another doubt; inactive means no such curve, though single readings can be large or run the other way; further: potency means the concentration at half of the fitted maximal effect
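Cells seeded at 1,000/well and cultured 4 h, then compounds added followed by HCVcc-Cre virus (~0.5 moi). After 44 h further culture, luciferase substrate was added, plates held 15 min at room temperature, and luminescence read for 15 sec.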
HCMV antiviral – blocks human cytomegalovirus replication; actives 4.5% (n = 410,000); HFF cells, HCMV-luciferase reporter, 72 h; active compounds read low; activity change, negative = inhibition, % at 57.5 µM; in the data active means activity change below about -60%; inconclusive means no clear call, values can overlap the other calls; inactive means above about -39%
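Human foreskin fibroblasts infected with luciferase-reporter HCMV at MOI 1 PFU/cell, compounds at two doses. Luciferase measured 72 h post infection; normalized to buffer-only basal and Salinomycin (10uM) controls.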
Starred values were filed as active, the others as inactive. Compounds with a hit are over-represented: about 7.3% of the library has one in this group of screens. On the % scale 0 is the no-effect control and ±100 the full control effect.

CCN(CC)CC(C)(C)C(=O)/C=C/c1ccc(/C=C/C(=O)C(C)(C)CN(CC)CC)cc1 was read as Vaccinia Venus 11µM*, Vaccinia mCherry inconclusive, FMDV inh 3.5µM*, HCV inh 2.2µM* and HCMV antiviral 1.
Screening CC(C)C[C@H]1COc2cc(N3CCOCC3)ccc2S(=O)(=O)N1 returned HCMV antiviral 21.
Screening c1ccc(-c2nnc(SCc3nc4ccccc4[nH]3)n2Cc2ccco2)nc1 returned FMDV inh inconclusive, HCV inh -22% and HCMV antiviral -64*.
`COc1ccc(Br)cc1CNC(=O)C1CCN(c2nnc(-n3cccc3CNc3ccc(C)cc3)s2)CC1` gave Vaccinia Venus -19%, Vaccinia mCherry -16%, FMDV inh -22% and HCMV antiviral 39.
For COc1ccc2c3c(n(C)c2c1)[C@H](CO)N(C(=O)c1ccccn1)CC31CCN(C(=O)Cc2ccccc2)CC1 the results were HCMV antiviral 6.
Screening COc1cc(C(=O)NCC(c2cccs2)S(=O)(=O)c2ccc(F)cc2)cc(OC)c1OC (stereo unspecified) returned Vaccinia Venus -5%, Vaccinia mCherry -5%, FMDV inh -21% and HCMV antiviral 0.
Screening COc1ccc(Cn2c(SCc3ccc(C(=O)NC(C)c4ccccc4)cc3)nc3cccnc32)cc1 (stereo unspecified) returned Vaccinia Venus -17%, Vaccinia mCherry -11%, FMDV inh -9% and HCMV antiviral -4.
Screening COc1cc(-c2cccs2)cc(=O)c2c(C)oc(C)c12 returned Vaccinia Venus 23%, Vaccinia mCherry -7%, HCV inh 11µM* and HCMV antiviral inconclusive.
For COc1cccc(NC(=O)CSc2nc3ccc(NC(=O)c4cccs4)cc3s2)c1 the results were Vaccinia Venus 8%, Vaccinia mCherry -4%, FMDV inh -22% and HCMV antiviral -21.
Screening CCCOC(=O)C(C)n1cnc2scc(-c3ccc(C)cc3)c2c1=O (stereo unspecified) returned FMDV inh -4%, HCV inh 22µM* and HCMV antiviral 5.
`O=C(CSc1nnc(-c2ccc(F)cc2)o1)N1CCN(C(=O)c2ccco2)CC1` gave Vaccinia Venus -13%, Vaccinia mCherry inactive, HCV inh -17% and HCMV antiviral 1.
`CC[N+]1(CC(=O)c2cccs2)CCCCC1` gave Vaccinia Venus -4% and Vaccinia mCherry 7%.
For COc1ccccc1Nc1nn2c(=O)c3ccc(C(=O)NCc4cccs4)cc3nc2s1 the results were Vaccinia Venus inconclusive, Vaccinia mCherry inconclusive, FMDV inh inconclusive and HCMV antiviral -97*.
`COC(=O)C1=CN(CCCN2CCCC2=O)C=C(C(=O)OC)C1c1ccccc1C(F)(F)F` gave Vaccinia Venus -13%, FMDV inh -20%, HCV inh -9% and HCMV antiviral -65*.
`Cc1cc2cc(C)c3nnc(SCC(=O)N4CCN(C(=O)c5ccco5)CC4)n3c2cc1C` gave Vaccinia Venus -27%, Vaccinia mCherry -13%, HCV inh 7% and HCMV antiviral -73*.
`COc1ccc(C2N=C(Nc3nc4ccccc4o3)NC3=C2C(=O)CC(C)(C)C3)cc1` (stereo unspecified) gave Vaccinia Venus inconclusive and Vaccinia mCherry -29%.
COc1cccc(CNC(=O)c2cccc(N3CCCS3(=O)=O)c2)c1 was read as Vaccinia Venus 5%, Vaccinia mCherry -2%, FMDV inh -13% and HCMV antiviral -1.
For CCC1CCCCN1CCCNC(=O)c1ccc2c(=O)n(CCOC)c(=O)[nH]c2c1 (stereo unspecified) the results were Vaccinia Venus -7%, Vaccinia mCherry inactive, FMDV inh -10%, HCV inh -1% and HCMV antiviral -38.
Cc1ccc(C)c(C(=O)Cn2ncc(Cl)c(Cl)c2=O)c1 was read as Vaccinia Venus inconclusive, Vaccinia mCherry -21%, FMDV inh 32µM*, HCV inh 10µM* and HCMV antiviral -97*.
Cn1c(=O)c2c(nc(NCc3ccccc3)n2Cc2ccccc2)n(C)c1=O was read as Vaccinia Venus inconclusive, Vaccinia mCherry -29%, FMDV inh -29% and HCMV antiviral -6.
Screening Cc1ccc(S(=O)(=O)N2CCCCC2)cc1NC(=O)Cc1cccs1 returned FMDV inh 3%, HCV inh -15% and HCMV antiviral 4.
`CCCCNC(=O)c1nc2ccccc2nc1-c1ccc(F)cc1` gave HCMV antiviral -2.
`CCN1CCN(Cc2ccc(NC(=O)c3ccc(C)c(NC(=O)c4ccc5n[nH]nc5c4)c3)cc2C(F)(F)F)CC1` gave Vaccinia Venus -20%, Vaccinia mCherry inactive, FMDV inh 0%, HCV inh 3% and HCMV antiviral 36.
For CC(C)c1ccccc1OCC(O)CN1CCN(S(=O)(=O)c2ccc([N+](=O)[O-])cc2)CC1 (stereo unspecified) the results were Vaccinia Venus inconclusive, Vaccinia mCherry inconclusive, FMDV inh inconclusive, HCV inh 13µM* and HCMV antiviral 23.
For CCOc1ccc(-c2cccc(NC(=O)c3ccco3)c2)nn1 the results were Vaccinia Venus -15%, Vaccinia mCherry -3%, FMDV inh 4%, HCV inh 0% and HCMV antiviral 3.
Nc1ccccc1/C=C/c1ccnc2ccccc12 was read as Vaccinia Venus inconclusive and Vaccinia mCherry -29%.
O=C(NCc1ccccc1)c1ccc(CN2CCC(Cc3ccccc3)CC2)cc1 was read as FMDV inh 0%, HCV inh 10µM* and HCMV antiviral -24.
For O=C(COc1ccccc1-c1ccccc1)N/N=C/c1cccc2ccccc12 the results were Vaccinia Venus inconclusive, Vaccinia mCherry inconclusive, FMDV inh inconclusive, HCV inh 1.8µM* and HCMV antiviral -82*.
CCOc1ccc(OCC(=O)N(CCC2=CCCCC2)c2c(N)n(Cc3ccccc3)c(=O)[nH]c2=O)cc1 was read as HCV inh 16% and HCMV antiviral -84*.
`O=C(Nc1ccc(SC(F)F)cc1)c1ccc2c(=O)n3c(nc2c1)CCC3` gave FMDV inh inconclusive, HCV inh 4µM* and HCMV antiviral -70*.
Fc1ccc(-c2csc3ncnc(N4CCN(c5ccccc5)CC4)c23)cc1 was read as Vaccinia Venus -5%, Vaccinia mCherry -20%, FMDV inh -29%, HCV inh -14% and HCMV antiviral -62*.
`O=C(c1ccc(S(=O)(=O)NCc2ccco2)cc1)N1CCN(Cc2ccc3c(c2)OCO3)CC1` gave Vaccinia Venus -20%, Vaccinia mCherry inconclusive, FMDV inh -16%, HCV inh inconclusive and HCMV antiviral -68*.
For CN(C)CC1CCC/C(=C\c2ccc(OC(=O)/C=C/c3ccccc3)cc2)C1=O (stereo unspecified) the results were Vaccinia Venus 3%, Vaccinia mCherry -15%, FMDV inh 40µM*, HCV inh inconclusive and HCMV antiviral 1.
COc1ccc(CNC(=O)c2ccc3c(c2)N(Cc2cccc(Cl)c2)C(=O)c2ccccc2S3)c(OC)c1 was read as Vaccinia Venus -8%, Vaccinia mCherry -11%, FMDV inh -13% and HCMV antiviral -31.
